From PubChem
Only some compounds are listed: those with a hit (about 1.7% of all), similar ones and a draw of the others.
GLP1R ag: GLP-1 receptor (human) agonism | AID 624172 | HEK293 GLP-1R CRE-luciferase, luminescence, 4-6 h; cells express a hypersensitive GLP-1R form | Potency, µM (top dose mostly 45.6 µM), inactives show top-dose activation, actives largely listed as activators | actives 0.007% (n = 380,000) | P43220; note: % of control where 0% means no effect
Target sequence (P43220 whole entry, looked up): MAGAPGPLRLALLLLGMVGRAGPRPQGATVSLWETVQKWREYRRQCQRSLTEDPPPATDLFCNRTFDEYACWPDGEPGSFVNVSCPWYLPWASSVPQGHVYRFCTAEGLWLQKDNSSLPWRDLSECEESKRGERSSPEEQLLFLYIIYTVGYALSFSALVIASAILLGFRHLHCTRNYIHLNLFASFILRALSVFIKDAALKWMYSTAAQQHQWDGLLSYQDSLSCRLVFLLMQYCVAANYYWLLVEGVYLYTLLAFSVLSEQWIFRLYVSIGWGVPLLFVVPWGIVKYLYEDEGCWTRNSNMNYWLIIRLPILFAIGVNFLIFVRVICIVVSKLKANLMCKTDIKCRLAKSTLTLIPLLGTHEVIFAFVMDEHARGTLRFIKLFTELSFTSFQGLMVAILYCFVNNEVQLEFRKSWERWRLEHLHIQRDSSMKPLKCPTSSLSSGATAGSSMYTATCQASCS
GLP-1R inv ag: inverse agonists of human GLP-1 receptor. P43220. Potency, µM (titrated, usually from 38.3 µM), for inactives: top-dose activity change, negative = inhibition, actives largely listed as inhibitors. HEK293 GLP-1R CRE-luciferase, luminescence, 24 h; GLP-1R form is constitutively active. actives 1.6% (n = 410,000). AID 624417; note: % is set by controls: 0 for no effect and ±100 for the full control effect; nearly all actives have a fitted effect of over 55% in size
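Constitutively active GLP-1R drives a cAMP-responsive luciferase in stably transfected HEK293 cells; test compounds are added after overnight (12 h) attachment and left 24 hr, and signal loss in luminescence marks inhibition.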
PTHR1 agonist: PTHR1 (human) receptor agonism. Q03431. HEK293 GP2 PTHR1 cells, GloSensor cAMP luminescence, 1 h. Potency, µM (highest dose often 115 µM), inactives show top-dose activation, hits mostly activators. actives 0.075% (n = 410,000). AID 743266; note: nearly all actives have a fitted effect of over 55% in size
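HEK-293-derived GP2 cells expressing PTHR1 and a GloSensor cAMP reporter, 3,000/well, plated overnight, given luciferin plus IBMX (each 0.5 mM as added) for 1 h at 37 °C, then compound for 1 h at 37 °C. Luminescence was read after 15 min at room temperature.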
HEK293 tox: cytotoxic in the GLP-1 receptor inverse agonist counter-screen; Potency, µM (doses to about 38.3 µM), without a hit: at the top dose activity change, negative = inhibition, most hits filed as inhibitors; HEK293 cAMP-luciferase reporter cells, luminescence, 24 h; actives 0.13% (n = 410,000);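 note: loss of luciferase light is scored as toxicity; % is set by controls: 0 for no effect and ±100 for the full control effect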
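Step one: seed cells (200 cells/uL, DMEM with 10% Nu serum, 1% pen-strep). Step two: 12-hour incubation at 37 deg C. Step three: pin 23 nL compound, incubate 24 hr. Step four: add luciferase reagent, read luminescence 12 min later.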
Starred values were filed as active, the others as inactive; i = inactive; ? = inconclusive; / = no result given; [ ] = dose if it differs, or a comment. Calls come from the whole dose curve; as a rule, active = well fitted curve in the direction sought with a large enough effect; inconclusive = small, poorly fitted or top-dose-only effect, or another doubt; inactive = no such curve, though single readings can be large; an effect the other way counts as inactive or inconclusive. Potency is the fitted concentration of half-maximal effect.

SMILES	GLP1R ag	GLP-1R inv ag	PTHR1 agonist	HEK293 tox
CCOC(=O)c1sc(NC(=O)Cn2nnc3sc4c(c3c2=O)CCCC4)nc1C	-7%	3%	-25%[57.5 µM]	1%
C=CCN(c1ccccc1Cl)S(=O)(=O)c1cccc(C(=O)NCCc2ccc(OC)cc2)c1	-3%	4.5µM*	i	-4%
CCOc1ccc(-c2cccc(NS(=O)(=O)c3c(C)cc(C)cc3C)c2)nn1	/	?	-20%	0%
Cc1cc(NC(=O)CSc2nc3cc(Cl)ccc3o2)no1	5%	2.5µM*	i	?
CC(C)CCC1(CCNC(C)c2cccs2)CCOC(C)(C)C1 (stereo not given)	6%	7.1µM*	i	0%
CCCCN1CC(COCc2ccccc2)Oc2cccc(Oc3ccc(C)cc3)c2S1(=O)=O (stereo not given)	5%	7.9µM*	-19%	1%
CN(CCC#N)c1ccc(C=C(C#N)c2ccc(Br)cc2)cc1	27%	10µM*	-31%	?
CCC(Oc1ccccc1)C(=O)NC1CCCCCC1 (stereo not given)	0%	10µM*	-14%	13%
CCOc1ccc(Nc2nc(C)c(NC(=O)c3cccc(OC)c3)c(Nc3ccc(OCC)cc3)n2)cc1	-12%	?	17%	-22%
Cc1ccc(SC[C@H](C)CN2CC[C@H](C)CCC2=O)cc1	3%	?	-2%	1%
C=CCOC(=O)C1=C[C@@H](c2ccc(C(F)(F)F)cc2)[C@H](CCCO)[C@@H](OCC)O1	13%	6.3µM*	-2%	-67%
O=C(Oc1cccc2cccnc12)c1ccc(N2C(=O)C3C4CCC(C4)C3C2=O)cc1 (stereo not given)	0%	2.8µM*	-15%	3.2µM*
Cc1ccccc1[C@@]1(C)ON(c2ccccc2C(F)(F)F)C1=O	-2%	11µM*	-33%	-48%
O=C(NCc1cccnc1)/C(=C\c1ccc(-c2cccc(Cl)c2)o1)S(=O)(=O)c1ccccc1	-24%	2µM*	-43%	?
S=C(c1ccc(-c2ccc(Cl)cc2Cl)o1)N1CCCCC1	5%	10µM*	-15%	-3%
CC(C)NC(=S)N=Nc1c(O)[nH]c2ccc([N+](=O)[O-])cc12	10%	?	-25%	2.5µM*
CCOc1cccc(-c2cc(C(=O)N3N=C(C)CC3(O)C(F)F)c3ccccc3n2)c1 (stereo not given)	11%	11µM*	i	6%
CCCn1c(SCC#N)nc2c(c1=O)C1(CCCC1)Cc1ccccc1-2	0%	?	i	-12%
O=c1oc2cc(O)ccc2cc1-c1nc(-c2ccc(Cl)c(Cl)c2)cs1	/	8%	-15%	21%
NC(=O)N=Nc1c(O)[nH]c2ccc([N+](=O)[O-])cc12	3%	11%	i	-17%
OC(CNCCc1ccc(Cl)cc1)COc1cc(Cl)ccc1Cl (stereo not given)	3%	10µM*	-24%	?
CCCC(=O)O[C@]1(C(=O)COC(=O)CC)[C@@H](C)C[C@H]2[C@@H]3CCC4=CC(=O)C=C[C@@]4(C)[C@@]3(F)[C@H](O)C[C@@]21C	-4%	/	/	/
Cc1ccc(NC(=S)NCc2ccccn2)cc1	-15%	?	16µM*	?
COC(=O)c1cccc(NC(=O)c2onc3c2CCCC3)c1	0%	-19%	-14%	0%[1.53 µM]
CN(C)C(=O)c1cn(-c2ccccc2)nc1-c1cccs1	15%	-9%	i	-1%
SMILES	GLP1R ag	GLP-1R inv ag	PTHR1 agonist	HEK293 tox
CN1C2CCC1CC(N(CCc1ccccc1)C(=O)c1ccc(Cl)cc1)C2 (stereo not given)	-4%	10µM*	-7%	-1%
COc1cccc(NC(=O)CCc2nnc3n(Cc4ccccc4Cl)c(=O)c4ccccc4n23)c1	/	-11%	i	-13%
Cc1cc(NC(=O)CSc2nnc(COc3ccccc3)n2Cc2ccco2)no1	-8%	1%	i	5%
Cc1ccc2c(=O)c(C(=O)c3ccccc3)cn(CC(=O)NCc3ccccc3)c2n1	/	11%	-27%	1%
Cc1ccccc1OCC(O)CN1CCN(CC(O)COc2ccccc2C)CC1 (stereo not given)	-2%	8.9µM*	-25%	-6%
Cc1ccccc1S(=O)(=O)N1C(c2ccc(Cl)c(Cl)c2)CC=C(C(=O)O)C1c1cccc(Br)c1 (stereo not given)	/	10µM*	i	-20%
CCN(CC)CCCNC(=O)c1sc2nc3n(c(=O)c2c1C)CCCCC3	/	0%	?	1%
Cc1csc(NC(=O)CSc2nnc3c4ccccc4nc(C(C)(C)C)n23)n1	-4%	?	-18%	2.5µM*
Cc1ccc2nc(N)[nH]c(=O)c2c1Sc1ccncc1	0%	/	/	/
Cc1ccc(S(=O)(=O)N2C[C@H]3N(C(=O)OC(C)C)N(C(=O)OC(C)C)C[C@H](OC(=O)NCC4CCCCC4)[C@@]3(O)C2)cc1	-3%	4.5µM*	-13%	?
CCC(C)C1OC2(C=CC1C)CC1CC(C/C=C(\C)C(OC3CC(OC)C(OC4CC(OC)C(NC(C)=O)C(C)O4)C(C)O3)C(C)/C=C/C=C3\COC4C(O)C(C)=CC(C(=O)O1)C34O)O2 (stereo not given) (tested in a mixture with another compound)	1%	/	/	/
Cc1cccc(Cn2c(CNS(=O)(=O)c3ccc(C(C)C)cc3)nc3cccnc32)c1	/	8%	-11%	7%
COc1ccc(NC(=O)c2ccc(OC(=S)N(C)c3ccc(OC)cc3)cc2)cc1	0%	-26%	-10%[57.5 µM]	-25%
CC(C)Oc1ccc(CNC(=O)Cn2nc(N3CCN(c4ccccc4)CC3)ccc2=O)cc1	/	0%	-18%	0%
CCOC(=O)C(=CNc1ccc(-c2ccco2)c(Cl)c1)C(=O)OCC	1%	0%	1%	9%
Cc1ccc(/C=C/C(=O)Nc2ccc([N+](=O)[O-])cc2)o1	-7%	77%	i	-4%
COc1cccc(C(=O)Nc2ccc(S(=O)(=O)N(Cc3ccccc3)c3ccccc3)cc2)c1	/	?	-14%	-1%
Cc1ccc(-c2nc(SCC(=O)Nc3cc(S(=O)(=O)N4CCCCC4)ccc3Cl)n[nH]2)cc1	14%	10µM*	-33%	?
COc1ccc2c(=O)c(-c3ccc(C)cc3)c(-c3ccccc3)oc2c1	-3%	7.9µM*	-8%	4%
O=c1c(N2CCCCC2)csc2ccc(F)cc12	/	9%	-7%	3%
COc1ccc(CNC(=O)C2CCN(Cc3nc(-c4ccc(OC)c(OC)c4)oc3C)CC2)cc1	/	4%	i	-7%
CC[C@H](C)[C@H](NC(=O)[C@H](CO)NC(=O)[C@H](CC(N)=O)NC(=O)[C@H](CC(C)C)NC(=O)[C@H](Cc1ccc(O)cc1)NC(=O)[C@H](CCCCN)NC(=O)[C@H](CCCCN)NC(=O)[C@@H](NC(=O)[C@H](C)NC(=O)[C@H](CCSC)NC(=O)[C@H](CCC(N)=O)NC(=O)[C@H](CCCCN)NC(=O)[C@H](CCCNC(=N)N)NC(=O)[C@H](CC(C)C)NC(=O)[C@H](CCCNC(=N)N)NC(=O)[C@@H](NC(=O)[C@H](Cc1ccc(O)cc1)NC(=O)[C@H](CC(N)=O)NC(=O)[C@H](CC(=O)O)NC(=O)[C@@H](NC(=O)[C@H](Cc1ccccc1)NC(=O)[C@@H](NC(=O)[C@H](C)NC(=O)[C@H](CC(=O)O)NC(=O)[C@H](CO)NC(=O)[C@@H](N)Cc1c[nH]cn1)C(C)C)[C@@H](C)O)[C@@H](C)O)C(C)C)C(=O)N[C@@H](CC(C)C)C(=O)N[C@@H](CC(N)=O)C(=O)O	13%	/	/	/
c1ccc(Cn2nnnc2C(c2cccs2)N2CCSCC2)cc1 (stereo not given)	0%	-29%	i	10%
